Test results published in the supplement of paper PMC13380429.
A number with no mark means an inactive call.

Test system: Vero E6 infected with SARS-CoV-2
Test: inhibition of SARS-CoV-2 cytopathic effect; higher = more antiviral protection, active = above 15
Conditions: 48 h

| Structure (SMILES) | inhibition of SARS-CoV-2 cytopathic effect (1 nM) [%] | inhibition of SARS-CoV-2 cytopathic effect (8.33 nM) [%] | inhibition of SARS-CoV-2 cytopathic effect (100 nM) [%] | inhibition of SARS-CoV-2 cytopathic effect (833.33 nM) [%] | inhibition of SARS-CoV-2 cytopathic effect (10000 nM) |
| --- | --- | --- | --- | --- | --- |
| CCc1ccc(C2=CC(C)(C)Sc3ccc(C#Cc4ccc(C(=O)O)cc4)cc32)cc1 | 0.1 | 2.14 | 1.4 | 1.53 | 3.68% |
| CC[n+]1c(-c2ccccc2)c2cc(N)ccc2c2ccc(N)cc21 [homidium] | 4.78 | 6.71 | 5.98 | 0.35 | 6.13% |
| CCc1c(C(=O)C(N)=O)c2c(OCC(=O)O)cccc2n1Cc1ccccc1 [varespladib] | 2.9 | -0.54 | 1.35 | 1.32 | 0.87% |
| C=CCN1CC[C@]2(C)c3cc(O)ccc3C[C@H]1[C@H]2C | 1.28 | 1.94 | -1.86 | 0.86 | 1.02% |
| O=C(O)C1=C[C@@H](O)[C@@H](O)[C@H](O)C1 [shikimic-acid] | 2.18 | 1.14 | 0.89 | 2.68 | 0.85% |
| CNC(=O)ON(C(C)=O)C(=O)NC [caracemide] | -4.06 | -3.46 | 0.29 | -1.19 | 8.36% |
| COc1ccc2cc(-c3cc(-c4cc(Cl)cc(Cl)c4)nn3[C@@H](C)c3ccc(C(=O)NCCC(=O)O)cc3)ccc2c1 | -1.85 | -0.02 | 0.97 | 4.66 | 4.95% |
| O[C@H]1CC[C@H](Nc2ncc3nc(Nc4c(F)cc(F)cc4F)n([C@H]4CCOC4)c3n2)CC1 | 1.66 | 2.79 | 0.98 | -0.04 | -3.68% |
| Cc1ccc(Sc2cncc3sc(C(N)=O)cc23)cc1 | -1.26 | -2.96 | -2.49 | -2.02 | 4.33% |
| Cc1cc(-c2ccccc2)nnc1NCCN1CCOCC1 [minaprine] | 0.27 | 0.75 | -0.02 | 1.16 | 1.01% |
| COc1ccc(F)c(F)c1C(=O)c1cnc(NC2CCN(S(C)(=O)=O)CC2)nc1N | -1.93 | -3.14 | -5.01 | 6.41 | -11.5% |
| CCCN(C/C=C/I)[C@H]1CCc2ccc(O)cc2C1 [7-hydroxy-PIPAT] | -0.76 | 0.14 | -1.03 | -0.19 | -1.39% |
| CN[C@@H](C)C(=O)N[C@H]1CCCC[C@H]2CC[C@@H](C(=O)N[C@@H](c3ccccc3)c3cn(CCCCc4ccc(CCCCn5cc([C@@H](NC(=O)[C@@H]6CC[C@@H]7CCCC[C@H](NC(=O)[C@H](C)NC)C(=O)N76)c6ccccc6)nn5)cc4)nn3)N2C1=O | -2.38 | -0.21 | -2.09 | -4.99 | -13.1% |
| COc1cc(COc2cc(N)c(Cl)cc2C(=O)CCC2CCN(CCNS(C)(=O)=O)CC2)cc(OC)c1 | 0.91 | 2.62 | -0.09 | 2.63 | 28.3% (active) |
| Oc1c(I)cc(Cl)c2cccnc12 [clioquinol] | -4.79 | -6.61 | -4.78 | -5.93 | -9.21% |
| CCC(=O)O[C@H]1CC[C@H]2[C@@H]3CCC4=CC(=O)CC[C@]4(C)[C@H]3CC[C@]12C | -13.2 | -10.2 | -12.5 | -13.3 | -14% |
| CN1CCN(C(=O)C2C(C(=O)O)[C@H]3CC[C@@H]2O3)CC1 (stereo not given in full) | -1.86 | 0.2 | 0.49 | 0.2 | -0.43% |
| CC(CCc1ccc(O)cc1)NCC(O)c1ccc(O)cc1 (stereo not given) [ractopamine] | -2.7 | -0.49 | -1.47 | -0.11 | 1.53% |
| NC(=O)N1c2ccccc2C=Cc2ccccc21 [carbamazepine] | -2.53 | -2.53 | -0.42 | -3.09 | -3.17% |
| C[C@]12CC[C@H](O)CC1=CC[C@@H]1[C@@H]2CC[C@]2(C)C(n3cnc4ccccc43)=CC[C@@H]12 [galeterone] | -0.79 | 0.99 | 0.05 | -5.02 | -6.94% |

| Structure (SMILES) | inhibition of SARS-CoV-2 cytopathic effect (1 nM) [%] | inhibition of SARS-CoV-2 cytopathic effect (8.33 nM) [%] | inhibition of SARS-CoV-2 cytopathic effect (100 nM) [%] | inhibition of SARS-CoV-2 cytopathic effect (833.33 nM) [%] | inhibition of SARS-CoV-2 cytopathic effect (10000 nM) |
| --- | --- | --- | --- | --- | --- |
| CC(C)c1ccc(CC(=O)N2CCC[C@@H](c3cccc(OC(C)(C)C(=O)O)c3)C2)cc1 | 0.54 | 0.54 | -0.36 | 1.87 | -0.15% |
| CN1CCN(c2c(F)cc3c(=O)c(C(=O)O)cn4c3c2SCC4)CC1 [rufloxacin] | 0.11 | -1.78 | 0.94 | 1.64 | -3.47% |
| CC(=O)Nc1c(I)c(C(=O)O)c(I)c(N(C)C(C)=O)c1I [metrizoic-acid] | -1.11 | 0.34 | 0.21 | 2.48 | 1.65% |
| Cc1cc2c(s1)Nc1ccccc1N=C2N1CCN(C)CC1 [olanzapine] | -1.67 | -2.18 | -0.41 | 8.51 | 1.41% |
| CN(C)c1cccc(Oc2cnc(Nc3cccc(O)c3)nc2)c1 | -2.69 | 0.57 | -1.76 | 2.09 | -3.69% |
| Cc1ccc([N+](=O)[O-])cc1O [2-methyl-5-nitrophenol] | -2.8 | -2.93 | -4.49 | -3.09 | -2.25% |
| Nc1ccc(/N=N/c2ccccc2)c(N)n1 [phenazopyridine] | 1.34 | 0.46 | 0.72 | 1.24 | 0.27% |
| Cc1ccc(Cl)cc1N(CC(=O)Nc1c(F)cccc1F)S(C)(=O)=O | 2.5 | -2.01 | -1.24 | 0.27 | -0.21% |
| COc1ccc2c(c1)[C@]13CCCC[C@@H]1[C@H](C2)N(C)CC3 [dextromethorphan] | 0.17 | -0.37 | 0.6 | 0.81 | -0.1% |
| Cc1noc(C)c1-c1cc(O)cc([C@@H](O)c2ccccc2)c1 | -2.32 | 1.84 | -0.24 | 1.24 | -8.49% |
| CC(C)(C)NCC(O)COc1cccc2c1CCC(=O)N2 (stereo not given) [carteolol] | 2.16 | 1.11 | 0.54 | 2.62 | -0.66% |
| CN(C)CCn1nnnc1SCC1=C(C(=O)O)N2C(=O)[C@@H](NC(=O)Cc3csc(N)n3)[C@H]2SC1 [cefotiam] | 1.69 | -0.06 | -0.67 | 1.14 | 0.56% |
| CN(C)CCCSC(=N)N [dimaprit] | 0.47 | 0.92 | -0.82 | -1.15 | 2.17% |
| CCOC(=O)C1=C(COCCN)NC(C)=C(C(=O)OC)C1c1ccccc1Cl (stereo not given) [amlodipine] | 0.58 | -0.7 | 1.37 | -2.2 | 1.18% |
| CC(=O)N(OCc1ccccc1)[C@@H]1c2cc(C#N)ccc2OC(C)(C)[C@H]1O | -4.41 | -2.98 | -6.3 | 2.7 | 2.53% |
| C[C@H]1O[C@@H](Oc2c(-c3cc(O)c(O)c(O)c3)oc3cc(O)cc(O)c3c2=O)[C@@H](O)[C@@H](O)[C@@H]1O [myricitrin] | 0.43 | -0.53 | 0.85 | -1.02 | -1.34% |
| Cc1cn(-c2cc(NC(=O)c3ccc(C)c(Nc4nccc(-c5cccnc5)n4)c3)cc(C(F)(F)F)c2)cn1 [nilotinib] | 3.96 | 3.56 | 3.11 | 5.24 | 6.03% |
| O=C(O)c1nn(Cc2ccc(Cl)cc2Cl)c2ccccc12 [lonidamine] | -0.69 | 0.67 | 0.81 | 1.31 | -0.94% |
| COc1cccc(NC(=O)/C=C/c2ccc(Cl)cc2)c1 | -1.02 | -1.96 | -1 | -0.56 | -4.87% |
| Cc1ccc(/C=N/NC(=O)c2ccccc2Oc2ccccc2)o1 | -1.75 | -0.44 | -0.55 | 0.13 | 0.97% |
